Measured values: the supplement of paper PMC6555819

Legend:
Assay in all cases: PBM binding z-score (relative to random genomic background probes); higher = stronger binding; sequences stand for … in GC…GCGATTGACAGCGTAGAATGAAGG
[1] = test system: FXR:RXRa (NR concentration 270 nM, RXRa partner concentration 90 nM)
How it was run: (§1)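 For binding z-scores, the reference was random background probes on custom Agilent 4×180K protein-binding microarrays. These arrays were incubated 1 h with ligand-free nuclear receptor dimers in PBS pH 7.4, 2% milk, 0.02% Triton X-100, 1 mM DTT, 0.2 mg/mL BSA and 0.4 mg/ml salmon testes DNA. Fluorescence was scanned after antibody detection of each partner (one per run) and regression-normalized.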

[2] = test system: LXRa:RXRa (NR concentration 270 nM, RXRa partner concentration 90 nM)
How it was run: as §1

[3] = test system: LXRa homodimer (NR concentration 270 nM)
How it was run: as §1

[4] = test system: LXRb:RXRa (NR concentration 270 nM, RXRa partner concentration 90 nM)
How it was run: as §1

[5] = test system: LXRb homodimer (NR concentration 270 nM)
How it was run: as §1

[6] = test system: PPARa:RXRa (NR concentration 270 nM, RXRa partner concentration 90 nM)
How it was run: as §1

[7] = test system: PPARg:RXRa (NR concentration 180 nM, RXRa partner concentration 90 nM)
How it was run: as §1

[8] = test system: PPARg:RXRa 270nM:90nM, anti-RXR (NR concentration 270 nM, RXRa partner concentration 90 nM)
How it was run: as §1

[9] = test system: PPARg:RXRa 30nM:10nM, anti-RXR (NR concentration 30 nM, RXRa partner concentration 10 nM)
How it was run: as §1

[10] = test system: PPARg:RXRa 90nM:30nM, anti-RXR (NR concentration 90 nM, RXRa partner concentration 30 nM)
How it was run: as §1

[11] = test system: PPARg:RXRa DBDmut IVT, anti-RXR (DBD mutation: RXRa K156A/R161A, NR concentration 270 nM, RXRa partner concentration 90 nM)
How it was run: as §1

[12] = test system: PPARg:RXRa IVT, anti-PPARg (NR concentration 270 nM, RXRa partner concentration 90 nM)
How it was run: as §1

[13] = test system: PPARg DBDmut:RXRa IVT, anti-PPARg (DBD mutation: PPARg1 K132A/R137A, NR concentration 270 nM, RXRa partner concentration 90 nM)
How it was run: as §1

[14] = test system: PPARg DBDmut IVT, anti-PPARg (DBD mutation: PPARg1 K132A/R137A, NR concentration 270 nM)
How it was run: as §1

[15] = test system: PPARg homodimer (NR concentration 180 nM)
How it was run: as §1

[16] = test system: PXR:RXRa (NR concentration 270 nM, RXRa partner concentration 90 nM)
How it was run: as §1

[17] = test system: PXR homodimer (NR concentration 270 nM)
How it was run: as §1

[18] = test system: RARa:RXR (NR concentration 270 nM, RXRa partner concentration 90 nM)
How it was run: as §1

[19] = test system: RARa homodimer (NR concentration 270 nM)
How it was run: as §1

[20] = test system: RARb:RXRa (NR concentration 270 nM, RXRa partner concentration 90 nM)
How it was run: as §1

CCAGACAGGTGAAACGTAACTCAGTCTGGTACGC was tested, and the PBM binding z-score [1] was -0.253, the PBM binding z-score [2] was -0.0571 and the PBM binding z-score [3] was -0.351. For the same sequence, the PBM binding z-score [4] was -0.105, the PBM binding z-score [5] was -0.651 and the PBM binding z-score [6] was 0.658. For the same sequence, the PBM binding z-score [7] was 0.947, the PBM binding z-score [8] was 0.946 and the PBM binding z-score [9] was -0.101. For the same sequence, the PBM binding z-score [10] was 0.589, the PBM binding z-score [11] was 2.48 and the PBM binding z-score [12] was 0.769. It also gave a PBM binding z-score [13] of -0.823, a PBM binding z-score [14] of -0.558 and a PBM binding z-score [15] of 0.378. The PBM binding z-score [16] was -0.325, the PBM binding z-score [17] was -0.322 and the PBM binding z-score [18] was 0.0493. The PBM binding z-score [19] was 0.128 and the PBM binding z-score [20] was 0.621.
Sequence TAGCCTAGTTCAGATCGGGCCAGTATACGCTATA has a PBM binding z-score [1] of -0.29, a PBM binding z-score [2] of -0.351 and a PBM binding z-score [3] of -0.598. The PBM binding z-score [4] was -0.308, the PBM binding z-score [5] was -0.592 and the PBM binding z-score [6] was -0.113. For the same sequence, the PBM binding z-score [7] was -0.019, the PBM binding z-score [8] was -0.325 and the PBM binding z-score [9] was -0.538. For the same sequence, the PBM binding z-score [10] was -0.475, the PBM binding z-score [11] was 0.415 and the PBM binding z-score [12] was 0.54. It also gave a PBM binding z-score [13] of -0.537, a PBM binding z-score [14] of -0.978 and a PBM binding z-score [15] of -0.824. The PBM binding z-score [16] was 0.226, the PBM binding z-score [17] was -0.407 and the PBM binding z-score [18] was 0.532. For the same sequence, the PBM binding z-score [19] was -1.17 and the PBM binding z-score [20] was 0.472.
ATCTCTAGGTAAAAGTTCAGTTAATCCCGAGGAT gave a PBM binding z-score [1] of 1.31, a PBM binding z-score [2] of 1.89 and a PBM binding z-score [3] of 1.81. For the same sequence, the PBM binding z-score [4] was 1.34, the PBM binding z-score [5] was 1.19 and the PBM binding z-score [6] was 4.56. It also gave a PBM binding z-score [7] of 8.35, a PBM binding z-score [8] of 7.9 and a PBM binding z-score [9] of 8.17. The PBM binding z-score [10] was 8.69, the PBM binding z-score [11] was 1.85 and the PBM binding z-score [12] was 3.99. The PBM binding z-score [13] was 1.85, the PBM binding z-score [14] was 1.29 and the PBM binding z-score [15] was 2.13. It also gave a PBM binding z-score [16] of 2.28, a PBM binding z-score [17] of 2.02 and a PBM binding z-score [18] of 1.85. The PBM binding z-score [19] was 1.39 and the PBM binding z-score [20] was 2.24.
GCTCGGAGGACAAGGTCAAAGCTTTGTCCGTAGA was tested, and the PBM binding z-score [1] was 4.6, the PBM binding z-score [2] was 3.98 and the PBM binding z-score [3] was 0.466. For the same sequence, the PBM binding z-score [4] was 3.14, the PBM binding z-score [5] was 0.0189 and the PBM binding z-score [6] was 4.19. It also gave a PBM binding z-score [7] of 2.56, a PBM binding z-score [8] of 3.57 and a PBM binding z-score [9] of 0.553. The PBM binding z-score [10] was 2.47, the PBM binding z-score [11] was 0.217 and the PBM binding z-score [12] was 2.07. For the same sequence, the PBM binding z-score [13] was -1.59, the PBM binding z-score [14] was -1.02 and the PBM binding z-score [15] was 1.34. It also gave a PBM binding z-score [16] of 3.51, a PBM binding z-score [17] of 0.43 and a PBM binding z-score [18] of 3.77. The PBM binding z-score [19] was -0.688 and the PBM binding z-score [20] was 4.08.
AGAACGAGAGCACGCTGAGTTGATAGCAGAGTAG was tested, and the PBM binding z-score [1] was -0.802, the PBM binding z-score [2] was -0.854 and the PBM binding z-score [3] was -0.51. It also gave a PBM binding z-score [4] of -0.91, a PBM binding z-score [5] of -1.27 and a PBM binding z-score [6] of -0.425. The PBM binding z-score [7] was 0.523, the PBM binding z-score [8] was -0.601 and the PBM binding z-score [9] was -0.701. The PBM binding z-score [10] was -0.842, the PBM binding z-score [11] was 0.0563 and the PBM binding z-score [12] was -0.2. The PBM binding z-score [13] was -0.0826, the PBM binding z-score [14] was -0.875 and the PBM binding z-score [15] was -0.952. For the same sequence, the PBM binding z-score [16] was -0.515, the PBM binding z-score [17] was -0.415 and the PBM binding z-score [18] was -0.666. The PBM binding z-score [19] was -1.23 and the PBM binding z-score [20] was -0.39.
CGAACTAGGTCTTTGACAGGACAGTGAATAGTAA showed a PBM binding z-score [1] of -0.13, a PBM binding z-score [2] of 0.047 and a PBM binding z-score [3] of -0.136. It also gave a PBM binding z-score [4] of -0.238, a PBM binding z-score [5] of -0.525 and a PBM binding z-score [6] of 0.769. It also gave a PBM binding z-score [7] of 0.674, a PBM binding z-score [8] of 0.585 and a PBM binding z-score [9] of 0.162. It also gave a PBM binding z-score [10] of 0.43, a PBM binding z-score [11] of 4.79 and a PBM binding z-score [12] of 3.63. For the same sequence, the PBM binding z-score [13] was 0.956, the PBM binding z-score [14] was 0.308 and the PBM binding z-score [15] was 0.0171. The PBM binding z-score [16] was -0.285, the PBM binding z-score [17] was -0.19 and the PBM binding z-score [18] was 0.0375. For the same sequence, the PBM binding z-score [19] was -0.136 and the PBM binding z-score [20] was 0.0398.
